Values without a mark were called inactive. Inconclusive results are not listed. Active and inactive are the calls of the source. Calls follow the shape of the dose curve; as a rule, active = well fitted curve in the direction sought with a large enough effect; inconclusive = small, poorly fitted or top-dose-only effect, or another doubt; inactive = no such curve, though single readings can be large; an effect the other way counts as inactive or inconclusive.

Potency and outcome data for 7 compounds are collected here from PubChem BioAssay (NCATS).

Assay [1] relates to Nanoluciferase (engineered Oplophorus gracilirostris luciferase). In words: Primary Nanoluciferase (NLuc) qHTS assay for identification of artifact compounds. (AID 1845222). Also: potency is read from the fitted curve at half-maximal effect. The procedure, abridged:
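qHTS format, against NLuc in S16 cell-conditioned medium. Nano-Glo substrate 1:100 was added after 15 min at room temperature. Luminescence was taken after a further 5 min.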
Background: qHTS replaces the single test concentration by a dilution series.

The nature of assay [2]: Primary redox qHTS assay for identification of artifact compounds. (AID 1845223). The procedure, abridged: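 Amplex Red (25 uM) and HRP (250 mU/mL) in HBSS, with compounds for 15 min, then 250 uM DTT for 30 min, room temperature, dark. Fluorescence 525/598 nm read; normalized to DMSO and 10 uM DA3003; Hill fit.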
Assay [3] in a line: Quantitative High-Throughput drug screen in 47 multiple myeloma cell lines against the NCATS MIPE library collection: EJM_DSMZ cell viability assay (AID 1918926; also: nearly all actives have a fitted effect of over 30% in size; also: potency is read from the fitted curve at half-maximal effect). The procedure, abridged: (§1)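 Primary qHTS used for cherry-picking: cells at 500/well, library compounds for 48 h (37C, 5% CO2), luminescent ATP assay.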
The nature of assay [4]: Quantitative High-Throughput drug screen in 47 multiple myeloma cell lines against the NCATS MIPE library collection: JJN3_DSMZ cell viability assay (AID 1918966; also: nearly all actives have a fitted effect of over 50% in size; also: potency is read from the fitted curve at half-maximal effect). The procedure, abridged: as §1
Assay [5] can be described thus: Quantitative High-Throughput drug screen in 47 multiple myeloma cell lines against the NCATS MIPE library collection: H1112_PLB cell viability assay (AID 1918967; also: nearly all actives have a fitted effect of over 30% in size; also: potency is read from the fitted curve at half-maximal effect). The procedure, abridged: as §1
The nature of assay [6]: Quantitative High-Throughput drug screen in 47 multiple myeloma cell lines against the NCATS MIPE library collection: KMS12BM_JCRB cell viability assay (AID 1918971). Also: nearly all actives have a fitted effect of over 35% in size. Also: potency is read from the fitted curve at half-maximal effect. Put shortly: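 Viability readout: CellTiter-Glo luminescence following 5 min room-temperature incubation with reagent. Prior exposure: 48 h, 37C, humidified 5% CO2, 500 cells per well.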
Assay [7] is described as follows: Quantitative High-Throughput drug screen in 47 multiple myeloma cell lines against the NCATS MIPE library collection: FR4_PLB cell viability assay (AID 1918924; also: nearly all actives have a fitted effect of over 35% in size; also: potency is read from the fitted curve at half-maximal effect). The procedure, abridged:
(§2)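 Inhibition of cell viability is measured here. Each line was plated at 500 cells per well, treated with MIPE 4.0 drugs, kept 48 hours at 37C, then assayed for ATP content by CellTiter-Glo luminescence.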

The nature of assay [8]: Quantitative High-Throughput drug screen in 47 multiple myeloma cell lines against the NCATS MIPE library collection: Delta47_JCRB cell viability assay (AID 1918925; also: nearly all actives have a fitted effect of over 45% in size; also: potency is read from the fitted curve at half-maximal effect). Put shortly: as §1
A short description of assay [9]: Quantitative High-Throughput drug screen in 47 multiple myeloma cell lines against the NCATS MIPE library collection: Karpas620_DSMZ cell viability assay (AID 1918959). Also: nearly all actives have a fitted effect of over 30% in size. Also: potency is read from the fitted curve at half-maximal effect. Put shortly: as §2
The nature of assay [10]: Quantitative High-Throughput drug screen in 47 multiple myeloma cell lines against the NCATS MIPE library collection: KMM1_JCRB cell viability assay (AID 1918960). Also: nearly all actives have a fitted effect of over 30% in size. Also: potency is read from the fitted curve at half-maximal effect. The procedure, abridged: (§3)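 Here, 48 h treatment with MIPE 4.0 agents at 37 °C preceded an ATP luminescence read. Plating density was 500 cells per well.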
Assay [11] can be described thus: Quantitative High-Throughput drug screen in 47 multiple myeloma cell lines against the NCATS MIPE library collection: JIM3_ECACC cell viability assay (AID 1918963; also: nearly all actives have a fitted effect of over 35% in size; also: potency is read from the fitted curve at half-maximal effect). Put shortly:
as §2

Assay [12] in a line: Quantitative High-Throughput drug screen in 47 multiple myeloma cell lines against the NCATS MIPE library collection: JIM1_ECACC cell viability assay (AID 1918964; also: potency is read from the fitted curve at half-maximal effect). The procedure, abridged:
as §1

The nature of assay [13]: Quantitative High-Throughput drug screen in 47 multiple myeloma cell lines against the NCATS MIPE library collection: Karpas25_ECACC cell viability assay (AID 1918968; also: nearly all actives have a fitted effect of over 35% in size; also: potency is read from the fitted curve at half-maximal effect). The procedure, abridged: as §1
Assay [14] is described as follows: Quantitative High-Throughput drug screen in 47 multiple myeloma cell lines against the NCATS MIPE library collection: KMS27_JCRB cell viability assay (AID 1918970). Also: nearly all actives have a fitted effect of over 30% in size. Also: potency is read from the fitted curve at half-maximal effect. The note with it: KMS27 myeloma cells, CellTiter-Glo ATP viability, 48 h; viability (% of DMSO): at 45.8 µM (top of the series). Put shortly:
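Each line is seeded at 500 cells per well and treated with library compounds for 48 hours under 37 °C, 5% CO2. CellTiter-Glo is then added for 5 min at room temperature before median relative luminescence is recorded.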
For orientation: In ATP-based viability assays light output follows the ATP content of the culture.

A short description of assay [15]: Quantitative High-Throughput drug screen in 47 multiple myeloma cell lines against the NCATS MIPE library collection: AMO1_DSMZ cell viability assay (AID 1918927; also: nearly all actives have a fitted effect of over 30% in size; also: potency is read from the fitted curve at half-maximal effect). Put shortly: as §1
Assay [16] is described as follows: Quantitative High-Throughput drug screen in 47 multiple myeloma cell lines against the NCATS MIPE library collection: ARD_JJKsccE7 cell viability assay (AID 1918929; also: potency is read from the fitted curve at half-maximal effect). Put shortly:
as §1

Assay [17] is described as follows: Quantitative High-Throughput drug screen in 47 multiple myeloma cell lines against the NCATS MIPE library collection: Karpas417_ECACC cell viability assay (AID 1918961). Also: potency is read from the fitted curve at half-maximal effect. The note with it: Karpas417 myeloma viability, CellTiter-Glo ATP luminescence, 48 h; viability (% of DMSO): at 45.8 µM (top of the series). Put shortly: (§4)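 qHTS of the MIPE 4.0 collection: 500 myeloma cells/well, 48 h drug exposure at 37C in 5% CO2, then CellTiter-Glo for 5 min at room temperature before luminescence reading.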

Assay [18] in a line: Quantitative High-Throughput drug screen in 47 multiple myeloma cell lines against the NCATS MIPE library collection: KHM11_PLB cell viability assay (AID 1918962). Also: nearly all actives have a fitted effect of over 35% in size. Also: potency is read from the fitted curve at half-maximal effect. Put shortly:
as §2

Assay [19] in a line: Quantitative High-Throughput drug screen in 47 multiple myeloma cell lines against the NCATS MIPE library collection: INA6_PLB cell viability assay (AID 1918965; also: nearly all actives have a fitted effect of over 55% in size; also: potency is read from the fitted curve at half-maximal effect). Put shortly:
as §4

Assay [20] is described as follows: Quantitative High-Throughput drug screen in 47 multiple myeloma cell lines against the NCATS MIPE library collection: ARP1_JJKsccF8 cell viability assay (AID 1918928; also: potency is read from the fitted curve at half-maximal effect; nearly all actives have a fitted effect of over 40% in size). The procedure, abridged:
as §3

With `Nc1ccc(-c2ccc3ncc4ccc(=O)n(-c5cccc(C(F)(F)F)c5)c4c3c2)cn1`, the Potency entry in assay [1] was “inactive”. Further, the compound was called inactive in [2]. Also, the Potency is 0.0187 µM (active) in assay [3], 0.0235 µM (active) in [4], 0.0469 µM (active) in assay [5] and 0.0105 µM (active) in [6].

For `CN1c2ccccc2C(=O)N2CCc3c([nH]c4ccccc34)C21` (centres undefined), the Potency result in assay [1], in [7], in assay [3], in assay [9], in assay [10] and in assay [12] was “inactive” throughout. The Potency result in [14] was “inactive”. For the same compound, the result in assay [2] was inactive. The Potency was 26.4 µM (active) in assay [8], 23.5 µM (active) in [11] and 23.5 µM (active) in [13].

For the compound `NS(=O)(=O)c1ccc(Nc2nc(OCC3CCCCC3)c3[nH]cnc3n2)cc1`, in assay [1], the Potency result was “inactive”. The call in assay [2] was inactive. For the same compound, the Potency is 16.6 µM (active) in [8]; 23.5 µM (active) in assay [3]; 18.7 µM (active) in assay [15]; 16.6 µM (active) in assay [16]; 18.7 µM (active) in assay [10]; 14.8 µM (active) in assay [17]. In addition, the Potency in [18] was 26.4 µM (active); in assay [11], 20.9 µM (active); in assay [12] it was 20.9 µM (active); in assay [19] it was 3.32 µM (active); in assay [6] it was 26.4 µM (active).

As for `CCCCn1c(=O)n(Cc2ccccc2F)c(=O)c2[nH]c(Cc3ccc(NC(C)=O)cc3)nc21`, the Potency was 13.5 µM (active) in assay [1] and 0.0042 µM (active) in [12]. Also, the outcome in [2] was inactive. In addition, the Potency entry in [8], in assay [16], in assay [9] and in [14] was “inactive” each time.

Consider `CNC(=O)c1cc(Oc2ccc(NC(=O)Nc3ccc(Cl)c(C(F)(F)F)c3)c(F)c2)ccn1`, for which, in [1], the Potency result is “inactive”. Also, the compound was classed as inactive in assay [2]. In addition, the Potency in assay [7] is 23.5 µM (active); in assay [15], 5.9 µM (active); in [20], 23.5 µM (active); in assay [16], 5.26 µM (active); in assay [9], 10.5 µM (active); in [10] it was 2.96 µM (active). In addition, the Potency in [18] was 0.059 µM (active); in assay [11], 3.32 µM (active); in [12], 13.2 µM (active); in [19] it was 5.9 µM (active); in [4], 29.6 µM (active); in [13] it was 2.64 µM (active). The Potency is 7.43 µM (active) in assay [14] and 18.7 µM (active) in assay [6].

For `NS(=O)(=O)c1cc(Cl)c(Cl)c(S(N)(=O)=O)c1`, the Potency entry in assay [1], in assay [8], in assay [15], in [9], in [18] and in [11] was “inactive” each time. Moreover, the Potency result in assay [12], in assay [19], in assay [4], in assay [5], in [13] and in assay [14] was “inactive” in each case. Moreover, the compound was called inactive in assay [2]. Besides, the Potency in assay [20] is 8.33 µM (active).

For `CCn1c(-c2nonc2N)nc2cncc(CNC3CCNCC3)c21`, the Potency entry in [1], in assay [3] and in [6] was “inactive” throughout. In assay [2], the compound was classed as inactive. The Potency was 10.5 µM (active) in [20]; 2.64 µM (active) in assay [18]; 2.96 µM (active) in assay [11]; 5.9 µM (active) in assay [19]; 5.26 µM (active) in assay [4]; 5.26 µM (active) in assay [5]. Also, the Potency is 8.33 µM (active) in [13] and 2.09 µM (active) in assay [14].
